# Hits are enriched below; roughly 7.3% of the tested compounds scored in any of these assays.
# VACV mCherry inh: vaccinia inhibition (mCherry reporter); Vaccinia virus mCherry reporter infection, fluorescence; Potency, µM (titrated, usually from 36.5 µM), inactives show at the highest dose activity change, negative = inhibition, usual class: inhibitors; hit rate 0.63% among 310,000; AID 720579; calls by dose curve; tested in A549 cells; also: potency is read from the fitted curve at half-maximal effect; nearly all actives have a fitted effect of over 35% in size
# FMDV antiviral: blocks foot and mouth disease virus. FMDV antiviral cell-based qHTS. Potency, µM (titrated, usually from 57.9 µM), without a hit: at the top dose activity change, negative = inhibition, most hits filed as inhibitors. hit rate 1.2% among 410,000; calls by dose curve; tested in HEK293T cells; also: read-out not given here; potency is read from the fitted curve at half-maximal effect; nearly all actives have a fitted effect of over 45% in size
# Vaccinia Venus: vaccinia inhibition (Venus reporter); Vaccinia virus Venus reporter expression, fluorescence; Potency, µM (doses to about 36.5 µM), for inactives: at the top dose activity change, negative = inhibition, actives largely listed as inhibitors; hit rate 0.46% among 330,000; AID 720580; calls by dose curve; tested in A549 cells; also: potency is read from the fitted curve at half-maximal effect; nearly all actives have a fitted effect of over 30% in size
# HCV inhibitor: HCV inhibition; Huh7.5.1 HCVcc-Cre infection, luciferase reporter, 44 h; Potency, µM (series often up to 41.8 µM), for inactives: top-dose activity change, negative = inhibition, hits mostly inhibitors; hit rate 3.4% among 340,000; AID 651820; active = well fitted inhibition curve with a large enough effect; inconclusive = small, poorly fitted or top-dose-only effect, or another doubt; inactive = no such curve, though single readings can be large or run the other way; also: potency is read from the fitted curve at half-maximal effect
#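 Cells (1,000/well) were plated 4 h before compound, then infected with HCVcc-Cre virus (~0.5 moi). After 44 h further culture, infection was read as luciferase luminescence following a 15 min substrate incubation at room temperature.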
# HCMV antiviral: human cytomegalovirus inhibition | activity change, negative = inhibition, % at 57.5 µM | HFF cells, HCMV-luciferase reporter, 72 h; hits give low values | hit rate 4.5% among 410,000 | AID 1259415; in the data active = activity change below about -60%; inconclusive = no clear call, values can overlap the other calls; inactive = above about -39%
#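 Two-dose cell screen: HFF monolayers treated with compounds and infected with luciferase-expressing HCMV at 1 PFU/cell, 72 h at 37C, then lysed for luciferase measurement.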
# Numbers without * were called inactive; i = inactive; u = inconclusive; x = no result given; ! = repeats disagree; [ ] = another dose, or the depositor's remark. % is scaled to controls: 0 for no effect and ±100 for the full control effect.
SMILES,VACV mCherry inh,FMDV antiviral,Vaccinia Venus,HCV inhibitor,HCMV antiviral
COC1C=CC23c4cc5c(cc4CN(CC2O)C3C1)OCO5 (centres undefined),1.3µM*,u,1.8µM*,x,x
CCOc1ccccc1OCC(=O)OCC(=O)Nc1ncc(Cl)cc1Cl,i[1.46 µM],-20%,-10%,20%,-72*
O=C(NCc1ccccc1)C1(c2cccc(F)c2)CCCC1,x,2%,x,6%,u
CN1CCN(C(=O)CCN2C(=O)/C(=C/c3ccccc3Cl)SC2=S)CC1,0%,-28%,56%,u,-85*
Cc1cc(Nc2ccccc2)n(-c2nc3ccccc3[nH]2)n1,x,-6%,u,5µM*,-86*
Cc1cccc(C(=O)N(Cc2ccco2)Cc2ccccc2F)c1,0%,5%,-5%,x,-39
COc1cc(-c2nc(-c3ccccn3)no2)cc(OC)c1OC,-23%,x,-14%,4µM*,107
Cc1cccc(C)c1NC(=O)CCCSc1nnc(-c2ccc(F)cc2)n1-c1ccccc1,-24%,u,u,u,-69*
CCOC(=O)c1ccc(N2C(=O)c3n[nH]c(-c4ccco4)c3C2c2ccc(C)cc2)cc1 (centres undefined),-26%,32µM*,-20%,x,-103*
COc1ccc2c(CN3CCCCCCC3)cc(=O)oc2c1,13%,0%,-3%,x,48
COc1ccccc1Oc1cn[nH]c1-c1ccc(O)cc1O,x,-26%,x,-21%,-66*
CN(c1ccccc1)S(=O)(=O)c1ccc(NC(=S)NC(=O)c2ccccc2)cc1,x,-27%,-17%,u,-28
CCC(C)[C@@H](NC(=O)OC(C)(C)C)c1nnc(S(=O)(=O)Cc2cccc(C)c2)o1 (some centres undefined),x,32µM*,u,u,42
Cc1ccc(S(=O)(=O)c2nc(Nc3ccccc3N3CCOCC3)sc2Cl)cc1,x,-4%,x,10µM*,-34
CC(=O)c1ccccc1NC(=O)c1ccc2c(c1)NC(=O)C(C)S2 (centres undefined),2%,-7%,0%,11µM*,-16
O=C(NCCCN1CCCC1)C1CCN(C(=O)c2cc3sccc3n2Cc2ccc(F)cc2)CC1,-26%,-17%,-22%,25µM*,x
CCC(CC)C1C(C#N)=C(N)Oc2n[nH]c(C)c21 (centres undefined),-12%,35µM*,-28%,6%,-24
COc1ccc(CCCc2nnc(SCC(=O)Nc3cc(F)ccc3C)o2)cc1,-13%,-24%,0%,x,-5
CCOC(=O)C1(C)CCCN1C(=O)c1cccs1 (centres undefined),19%,-3%,1%,x,-21
COc1cc(C(=O)NC(c2ccc(Cl)cc2)c2cc(Cl)c3cccnc3c2O)cc(OC)c1OC (centres undefined),16µM*,-22%,u,x,-2
OCCN(CCO)CC(O)CN1c2ccccc2Sc2ccccc21 (centres undefined),x,-6%,x,13%,x
COc1ccccc1Cc1c(C(C)(C)C)nc2c(C)cc(Br)cn12,x,x,x,x,-12
CCOc1ccc(CNC(=O)C2CCN(S(=O)(=O)N3CCC(C)CC3)CC2)cc1OC,-15%,0%,-10%,x,-20
O=C(NCCCc1ccccc1)c1c(O)nc2sccn2c1=O,-18%,-3%,-8%,-9%,-64*
O=C(Nc1ccc2c(c1)CCCN2C(=O)c1cccs1)c1c(F)cccc1F,1%,u,-5%,u,-75*
SMILES,VACV mCherry inh,FMDV antiviral,Vaccinia Venus,HCV inhibitor,HCMV antiviral
CCN(C[C@H]1N[C@@](Cc2ccccc2)(C(=O)OC)[C@H]2C(=O)N(C)C(=O)[C@@H]12)C(C)=O,-17%,7%,-11%,48%[8.37 µM],-10
Cc1cccc(C)c1NC(=O)CN1CCN(C(=O)CNC(=O)c2ccc(-c3ccccc3)cc2)CC1,-30%,-24%,u,x,u
O=C(c1cnn(C(=O)COc2ccc(Cl)cc2)c1)c1ccccc1O,i,-20%,-5%,12%,u
CCOc1ccc(-c2n[nH]c3c2C(c2cccs2)N(c2ccc(Br)cc2)C3=O)cc1 (centres undefined),-20%,u,-29%,x,-99*
C[C@H](c1ccccc1)N1C[C@@H](COCc2ccccc2)Oc2cc(N3CCC[C@H]3CO)ccc2S1(=O)=O,12%,27%,-6%,x,u
CC1C=CCC2C(=O)N(c3cccc(C(=O)NCCc4ccccc4)c3)C(=O)C12 (centres undefined),x,-12%,x,-4%,-61*
CC1CCCCN1C(=O)CSc1nnc(-c2cccc(Cl)c2)o1 (centres undefined),-23%,44%,-18%,x,27
O=C(Sc1n[nH]c(=O)[nH]c1=O)c1ccccc1,-16%,-1%,-18%,11%,14
O=C(CSc1nc(-c2ccc(F)cc2)[nH]c1-c1ccc(F)cc1)Nc1ccc2c(c1)OCCO2,u,u,u,x,-75*
O=C(O)CN1C(=O)/C(=C\c2cccc(OCc3ccc(F)cc3)c2)SC1=S,i,6%,5%,17%,-12
COCCCNC(=O)C1CCN(C(=O)c2cc3sccc3n2Cc2ccc(F)cc2)CC1,-16%,x,-24%,u,x
O=C(N/N=C/c1ccc(O)cc1O)c1ccncc1,x,11%,x,u,12
Cc1cccc(N2CCN(C(=O)c3ccc(Cl)c(NC4=NC5CS(=O)(=O)CC5S4)c3)CC2C)c1 (centres undefined),-5%[7.34 µM],-27%,-1%[7.34 µM],4%,-34
NC(=O)c1cc[n+](CC2=C(C(=O)O)N3C(=O)[C@@H](NC(=O)[C@@H](c4ccccc4)S(=O)(=O)[O-])[C@H]3SC2)cc1,-12%[60.7 µM],x,-4%[60.7 µM],x,x
CC(=O)C1=C(C)NC(SCC(=O)c2ccc(C)cc2)=C(C#N)C1c1ccco1 (centres undefined),x,x,x,7.1µM*,x
Cc1ccc(-c2noc(CCC(=O)NCCCN3CCN(c4ccc(F)cc4)CC3)n2)cc1,x,u,-15%,u,-26
COc1ccc(C2C(=O)N(C3CCC(C)CC3)CC(=O)N2Cc2ccc(C)cc2)cc1OC (centres undefined),-9%,-8%,-10%,x,-65*
CCn1ccnc1CN1CCC(n2nccc2NC(=O)c2ccccc2OC)CC1,-11%,10µM*,1%,10%,6
Cc1cc(C)cc(OCC(=O)Nc2nc3c(s2)CC(C(C)(C)C)CC3)c1 (centres undefined),-21%,-26%,4%,x,-3
CCOC(=O)c1c(CN2CCN(C)CC2)n(-c2ccccc2)c2cc(Br)c(O)cc12,x,-2%,x,14µM*,-8
CN1CCCC2(CCN(C(=O)c3cc(C(F)(F)F)cc(C(F)(F)F)c3)CC2)C1,x,-3%,x,x,x
COc1c(C)cccc1C(=O)Nc1ccc(N2CCN(C(=O)c3ccccc3C)CC2)cc1,-20%,u,-30%,7.9µM*,-36
Cc1[nH]c(C)c(S(=O)(=O)N2CCCCC2C)c1C(=O)N1CCCC1 (centres undefined),x,-12%,x,0%,16

# Assay outcomes: PubChem BioAssay, National Center for Advancing Translational Sciences (NCATS)
